S1P3 antagonist = antagonists of human S1P3 receptor | inhibition, % at 4.98 µM | hit rate 0.27% among 170,000 | Q99500 | CHO S1P3 NFAT-BLA reporter, FRET fluorescence, antagonist mode;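 active means inhibition above the plate cutoff, the mean inhibition of test wells on that plate plus 3 SD, cut at about 28% in these data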;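 further: cells challenged with S1P at its EC80 of 0.8 µM; blue over green emission ratio from cleaved BLA substrate after 4 h stimulation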
RAM inhibit = inhibitors of the yeast RAM network; inhibition, % at 50 µM; hit rate 1.8% among 190,000; AID 868; S. cerevisiae dse1pr::URA3 reporter, 5-FOA growth OD615, 2 d; analog-sensitive cbk1-as2 kinase mutant strain;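 active means inhibition above a set limit, 3 SD over mean compound inhibition, cut at about 8.4% in these data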;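 further: inhibition rescues growth on 5-FOA so higher OD means more RAM inhibition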
S1P4 antag = human S1P4 receptor antagonism | O95977 | inhibition, % at 4.98 µM | S1P4-expressing cells, antagonist mode, reporter read-out | hit rate 0.26% among 220,000; in the data active means inhibition above about 29%
Target sequence (O95977 whole entry, looked up): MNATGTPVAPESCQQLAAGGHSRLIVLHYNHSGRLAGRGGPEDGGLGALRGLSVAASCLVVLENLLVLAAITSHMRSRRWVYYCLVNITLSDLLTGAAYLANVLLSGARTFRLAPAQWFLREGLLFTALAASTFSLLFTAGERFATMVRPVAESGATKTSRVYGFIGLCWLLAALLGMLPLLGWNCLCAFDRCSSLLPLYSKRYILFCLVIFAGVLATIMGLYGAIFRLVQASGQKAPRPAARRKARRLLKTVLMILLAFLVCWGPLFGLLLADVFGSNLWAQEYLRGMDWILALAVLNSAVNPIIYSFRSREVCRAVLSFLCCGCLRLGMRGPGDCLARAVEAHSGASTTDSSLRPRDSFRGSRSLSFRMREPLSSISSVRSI
ROMK primary = modulates human ROMK potassium channel activity. P48048. Tet-inducible ROMK, thallium flux fluorescence; actives lie on both sides. B-score at 10 µM. hit rate 2% among 130,000. AID 1918;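 active means signal ratio slope over the read window, or its plate-corrected B-score, at least 3 SD from the plate mean, either direction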;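 further: B-score of the F/F0 ratio slope over 7 to 12 s after thallium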
KCC2 mod = modulators of human KCC2 chloride dependent transport. KCC2 cells, thallium flux FluoZin-2 fluorescence. Q9H2X9. B-score of Tl+ flux slope (higher = more flux/activation; lower = inhibition) at 10 µM. hit rate 2.2% among 190,000;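 active means thallium flux slope and its plate-corrected score both differing from the plate sample mean at a set confidence after two filtering rounds, in either direction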;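 further: slope of fluorescence scaled to starting intensity during 10 to 20 s after thallium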
S1P4 agonist = activates the human S1P4 receptor | O95977 | S1P4-expressing cell line, agonist reporter assay | activation, % at 4.98 µM | hit rate 0.35% among 220,000 | AID 1509; in the data active means activation above about 11%
Numbers stand for hits; – = inactive; · = no result given. Shown are actives, neighbours in structure and some others; about 5.1% of the full set was active somewhere.

SMILES	S1P3 antagonist	RAM inhibit	S1P4 antag	ROMK primary	KCC2 mod	S1P4 agonist
CCOc1ccccc1NC(=O)NC1(C(=O)N2CCOCC2)CCCCC1	–	–	–	·	–	–
CCO/C(C)=N/n1c2nc3ccccc3nc2c2c(=O)n(Cc3ccccc3Cl)c(C)nc21	·	8.6	–	–	·	–
COc1cc2nc3c4ccccc4n(CC#N)c3nc2cc1OC	–	8.4	–	–	–	–
CC1Cn2c(nnc2-c2ccccc2O)S1 (centres undefined)	–	–	–	·	–	–
Cc1nn(Cc2ccccc2)c(C)c1NC(=O)Cn1nc([N+](=O)[O-])c(Cl)c1C	·	–	–	–	–	–
Cc1c(Cl)cccc1NC(=O)C(=O)NNC(=O)c1ccccc1F	–	–	–	10	89	–
COc1cccc(/C=N/NC(=O)c2ccccc2N(Cc2ccccc2)S(=O)(=O)c2ccccc2)c1OC	·	–	–	·	·	–
CCNC(=S)NNC(=O)c1ccccn1	–	–	–	–	–	–
CCOC(=O)c1sc(N)c(C(=O)Nc2ccccc2OC)c1C	–	–	–	–	–	–
Cc1[nH]n(-c2ncc(-c3ccc(Cl)cc3)s2)c(=O)c1C(c1ccc(Cl)cc1)C(C#N)C#N (centres undefined)	–	8.6	–	–	–	–
COCCOC(=O)c1[nH]c2c(c1C)C(=O)CC(c1cccs1)C2 (centres undefined)	–	–	–	–	–	–
CC(=NCCCn1ccnc1)c1c(C)[nH]n(-c2ccc([N+](=O)[O-])cc2)c1=O	–	–	–	–	–	–
CCCN1C(=O)/C(=C/c2ccc(C)o2)SC1=Nc1ccc(OC)cc1	·	–	–	·	–	–
Cc1cc2nc(C)c(Cc3ccccc3)c(=O)n2[nH]1	–	–	–	–	·	–
CC1(C)Oc2nc3ccccc3n2/C1=C\C#N	·	–	–	–	–	–
CC(=O)Nc1cccc(-c2nnc(SCC(=O)n3c4c(c5ccccc53)CCCC4)n2C)c1	·	–	–	–	–	–
C=CCSc1nc2sc3c(c2c(=O)n1CC)CCc1ccccc1-3	·	9.2	–	–	·	–
CC(C)(C)c1[nH]nc2c1C(c1ccc(OC(=O)c3ccco3)cc1)C(C#N)=C(N)O2 (centres undefined)	–	10	–	–	–	–
CCCN(CC(=O)Nc1ccc(Cl)cc1Cl)C(=O)/C=C/c1cc(OC)ccc1OC	–	11	–	·	–	–
Cc1ccc(C)c(NC(=S)N=Nc2c(O)n(C)c3ccc(S(=O)(=O)N4CCOCC4)cc23)c1	–	–	–	·	5.7	–
COc1ccc(NC(=O)CSc2nc3sc(C)c(C)c3c(=O)n2Cc2ccco2)cc1	–	–	–	–	–	–
C=CCSc1nc(N)c(C(=O)Nc2ccccc2)cc1C#N	·	9.8	–	·	–	–
CCOC(=O)c1sc2nc(CC(=O)OC)nc(NCc3ccco3)c2c1C	·	11	–	·	–	–
CC(=O)C1=C(c2ccccc2)OC(N)=C(C#N)C1c1ccccc1C (centres undefined)	–	–	–	·	–	–
Cc1ccc(S(=O)(=O)NCC(=O)OCc2csc(-c3ccccc3)n2)cc1	–	–	–	·	–	–
SMILES	S1P3 antagonist	RAM inhibit	S1P4 antag	ROMK primary	KCC2 mod	S1P4 agonist
N#Cc1cccc(NC(=O)CSc2ccc3c4c(cccc24)C(=O)c2ccccc2-3)c1	·	–	–	-4.18	–	–
O=c1[nH]c2cc3c(cc2cc1CN(Cc1nnnn1CC1CCCO1)C1CCCC1)OCO3 (centres undefined)	–	–	–	·	–	–
Cc1nn(CCC(N)=S)c2nc(-c3cccs3)cc(C(F)(F)F)c12	–	–	–	–	–	–
CCCc1cc(-c2n[nH]c(C)c2-c2ccc(C(=O)OCC)o2)c(O)cc1O	·	9.6	–	–	–	–
Fc1ccccc1/C=N/NC(=S)Nc1ccc(Cl)cc1Cl	–	–	–	·	15	–
CCC1(c2ccc(Cl)cc2)NC(=S)N(c2ccccc2)N1 (centres undefined)	–	–	–	·	23	–
Cc1cc(C(=O)COc2ccccc2C(N)=O)c(C)n1CC1CCCO1 (centres undefined)	–	–	–	–	–	–
CCCCOC(=O)c1ccc(NC(=S)NC(=O)c2c(Br)c(C)nn2C)cc1	–	–	–	·	29	–
CNC(=S)N/N=C/c1cc(C)ccc1C	–	–	–	–	–	–
Cc1ccc(Cl)c(OCC(=O)Nc2sc(C)c(C)c2C#N)c1	–	–	–	·	–	–
COc1ccc(/C=C2\CCCC3C2=NN(C(=O)CSc2n[nH]c(N)n2)C3c2ccc(OC)cc2)cc1 (centres undefined)	–	–	–	–	–	–
O=S(=O)(c1cccs1)N1CCN(Cc2nc3ccccc3s2)CC1	–	–	–	·	–	–
CCN1C(=O)/C(=C/c2ccc(C)s2)SC1=Nc1ccc(OC)cc1	·	9.1	–	–	–	–
C=CCN(CC=C)C(=S)NC(=O)/C=C/c1ccc(C)cc1	–	–	–	–	14.5	–
COc1ccc(C(=O)NC(=S)N(Cc2ccccc2)Cc2ccccc2)cc1	·	–	–	·	64	–
Cc1ccc(OCC(=O)NC(=S)Nc2ccc(Br)c(C)n2)cc1	·	–	–	·	·	–
Cc1cc(C)nc(NCCCc2ccccc2)n1	–	–	–	·	–	–
COc1ccc(N/C=C/C(=O)c2sc(-c3ccccc3)nc2C)cc1	·	9.5	–	·	–	–
CC(=O)c1cccc(NS(=O)(=O)c2ccc(N/C=C/C(=O)c3ccc(F)cc3)cc2)c1	–	9.6	–	·	–	–
O=C(Oc1ccccc1/C=C\C(=O)c1cc2ccccc2o1)c1cccc(F)c1	–	10	–	·	–	–
CC(=O)Nc1ccc(S(=O)(=O)NCC(=O)OC(C)c2ccccc2Cl)cc1 (centres undefined)	–	–	–	·	–	–
Cc1ccc(C(=O)NNC(=S)NC(=O)c2ccc(Cl)cc2Cl)cc1	·	–	–	5.8	59	–
CC(=O)/C(=C/c1ccc(N(C)C)cc1)C(=O)c1ccccc1	–	–	–	–	–	–
O=C(CC12CC3CC(CC(C3)C1)C2)NC(=S)NCc1ccccc1	–	9.4	–	·	–	–
O=C(/C=C/c1ccc(Cl)cc1)NC(=S)NN1CCCCC1c1cccnc1 (centres undefined)	–	–	–	·	6.15	–
O=C(NN=c1c(=O)c2ccccc2c1=O)c1ccccc1	·	–	–	–	8.6	–
CCOc1cc(/C=N\Nc2ncc(F)c(N3CCOCC3)n2)ccc1Oc1nc(Cl)ncc1F	–	·	–	·	–	–
COC(=O)c1ccccc1NC(=O)NC1CCCCC1	–	·	–	–	–	–
CCS(=O)(=O)c1c([N+](=O)[O-])ncn1C	–	–	–	–	–	–
Cc1ccc(C(=O)NNC(=S)NC(=O)c2ccco2)cc1	–	–	–	3.6	55	–
